Experimental findings from PubChem BioAssay (NCATS) are described below.

Assay [1] is described as follows: Cytotoxicity counterscreen for inhibitors of SARS-CoV-2 cell entry (AID 1645845). For activity change, negative = cytotoxicity: % is set by controls: 0 for no effect and ±100 for the full control effect. Note: nearly all actives have a fitted effect of over 50% in size. In a few lines: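 Expi293F/hACE2 cells seeded overnight; cpd pin-transferred in DMSO, 1 h preincubation, + media, 48 h 37 C 5% CO2; ATPLite 1step luminescence; normalized to cells and no cells.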
On the technique in general: A counterscreen serves to expose hits that act by an unwanted route or on another target.

A short description of assay [2]: Primary qHTS to identify inhibitors of SARS-CoV-2 cell entry (AID 1645846). Note: nearly all actives have a fitted effect of over 45% in size. Note: potency is the fitted concentration of half-maximal effect. Conditions: activity change, negative = inhibition: at 57.1 µM (top of the series) unless noted. An outline of the steps:
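HEK293 cells stably expressing human ACE2, pre-treated 1 h with compound, then infected with MLV particles pseudotyped with Wuhan-Hu-1 spike (C-terminal 19-aa truncation). Luciferase luminescence after 48 h at 37 °C, normalised to spike PP and bald PP.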
(qHTS replaces the single test concentration by a dilution series.)

SMILES strings stand for the structures. Inconclusive results are not listed. Calls of active or inactive are those of the source. Calls come from the whole dose curve.

Take `CC(=O)Nc1ccc(OC(=O)c2ccccc2OC(C)=O)cc1`: the Potency result in assay [1] is “inactive”. The activity change, negative = inhibition in assay [2] is -2.29%.
In the case of `CC1CCc2c(N3CCC(O)CC3)c(F)cc3c(=O)c(C(=O)O)cn1c23` (configuration not stated), the Potency result in assay [1] and in assay [2] was “inactive” in each case.
As to `O=C(O)Cc1cccc(-c2cc(CCCCCCc3ccc(O[C@H]4O[C@H](CO)[C@@H](O)[C@H](O)[C@@H]4O)c(-c4cccc(CC(=O)O)c4)c3)ccc2O[C@H]2O[C@H](CO)[C@@H](O)[C@H](O)[C@@H]2O)c1`, the activity change, negative = cytotoxicity in assay [1] was 4.02% [at 0.702 µM] (inactive). For the same molecule, the activity change, negative = inhibition in assay [2] is -14.7% [at 0.702 µM].
Consider `CCn1nc(C(=O)O)c(=O)c2cc3c(cc21)OCO3`, for which the Potency entry in assay [1] and in assay [2] was “inactive” in each case.
Turning to `CC(C(=O)O)c1ccc2c(c1)CC(=O)c1ccccc1S2` (configuration not stated), the Potency entry in assay [1] and in assay [2] was “inactive” in each case.
As to `NCC(=O)CCC(=O)O`, the Potency result in assay [1] is “inactive”. Besides, in assay [2], the activity change, negative = inhibition was -19.8%.
`CC(C)(S)[C@@H](N)C(=O)O`: the outcome in assay [1] was “inactive [at 5.25 µM]”. For the same molecule, the activity change, negative = inhibition in assay [2] stood at 2.83% [at 5.25 µM].
With `CC(=O)c1ccc(S(=O)(=O)NC(=O)NC2CCCCC2)cc1`, in assay [1], the Potency result was “inactive”. The activity change, negative = inhibition in assay [2] stood at 4.85%.
The matching figures for `CCCc1c2oc(C(=O)O)cc(=O)c2cc2c(=O)cc(C(=O)O)n(CC)c12`: “inactive” and -16.5%.
With `O=C1c2ccccc2C(=O)c2c1ccc(O)c2O`, the Potency entry in assay [1] and in assay [2] was “inactive” each time.
Consider `CCOC(=O)c1ccc(N)cc1`, for which the Potency result in assay [1] and in assay [2] was “inactive” each time.
With `Cc1c(F)c(N2CCNC(C)C2)cc2c1c(=O)c(C(=O)O)cn2C1CC1` (configuration not stated), the Potency result in assay [1] is “inactive”. Besides, the activity change, negative = inhibition in assay [2] was -25.6%.
Regarding `C=CCN1CCc2nc(N)sc2CC1`, the Potency result in assay [1] and in assay [2] was “inactive” in each case.
In the case of `O=C(O)/C=C\C(=O)O`, the Potency result in assay [1] and in assay [2] was “inactive” throughout.
On to `Cc1cccn2c(=O)c(-c3nnn[nH]3)cnc12`, for which the Potency result in assay [1] and in assay [2] was “inactive” each time.
As for `CC(C)[C@H](N)C(=O)OCCOCn1cnc2c(=O)[nH]c(N)nc21`, in assay [1], the Potency entry is “inactive”. The activity change, negative = inhibition in assay [2] is -28.1%.
In the same order, the values of `CC(C)(C)NC[C@H](O)COc1cccc2c1CCCC2=O` are “inactive” and -5.98%.
For `CCCc1nc(C(C)(C)O)c(C(=O)OCc2oc(=O)oc2C)n1Cc1ccc(-c2ccccc2-c2nn[nH]n2)cc1`, the Potency entry in assay [1] was “inactive”. For the same molecule, in assay [2], the activity change, negative = inhibition is -0.861%.
Turning to `CCO/C([O-])=N/c1c[n+](N2CCOCC2)no1`, the Potency entry in assay [1] and in assay [2] was “inactive” each time.
On to `CCCCC[C@H](O)/C=C/[C@@H]1[C@H]2C/C(=C/CCCC(=O)O)O[C@H]2C[C@H]1O`, for which the Potency result in assay [1] was “inactive”. The activity change, negative = inhibition in assay [2] is -21%.
`CN1CCC[C@@H]1c1cccnc1`: the Potency result in assay [1] and in assay [2] was “inactive” throughout.
As to `CNCCCC12CCC(c3ccccc31)c1ccccc12`, the Potency entry in assay [1] is “inactive”. Further, the Potency in assay [2] is 28.2 µM (active).
With `Nc1cc(C(Cl)=C(Cl)Cl)c(S(N)(=O)=O)cc1S(N)(=O)=O`, the Potency result in assay [1] is “inactive”. Moreover, in assay [2], the Potency result is “inactive” and the activity change, negative = inhibition is -25%.
